Results filed as inconclusive are left out. Calls of active or inactive are those of the source. The call rests on the fitted dose curve; in most records, active means well fitted inhibition curve with a large enough effect; inconclusive means small, poorly fitted or top-dose-only effect; inactive means flat fitted curve, though single readings scatter.

The record followed here is PubChem BioAssay (NCATS).

Holding throughout (experiment): qHTS profiling for inhibitors of Plasmodium falciparum proliferation (AID 504749); further: nearly all actives have a fitted effect of over 60% in size
What all share (settings): P. falciparum in erythrocytes, SYBR Green DNA, 72 h; series mostly up to 28.7 µM

Assay [1] deals with CP260. The method in brief: (§1)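 P. falciparum-infected erythrocytes (0.3% parasitemia, 2.5% hematocrit) incubated with compound 72 h at 37 C, 5% CO2. Parasite DNA detected by SYBR Green after lysis, overnight at room temperature; normalised to 0.29 uM artemisinin and DMSO.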
Assay [2] concerns CP262. In a few lines: as §1
Assay [3] relates to CP265. The method in brief: as §1
For assay [4], the system named is CP266. In a few lines:
as §1

For assay [5], the system named is CP268. In a few lines: as §1
Assay [6] has as its system CP269. In a few lines:
as §1

Assay [7] relates to CP286. The method in brief:
as §1

The test system of assay [8] is CP291. In a few lines:
as §1

The test system of assay [9] is CP297. In a few lines:
as §1

In assay [10] the test system is CP305. In a few lines:
as §1
Potency means the concentration at half of the fitted maximal effect.

`CN1CCN(C(=O)C2CCCCC2)CC1`: the Potency result in [1], in [3], in assay [5], in assay [7] and in assay [10] was “inactive” throughout. Moreover, the molecule was called inactive in [2], in assay [4], in assay [6], in [8] and in assay [9].
`O=C1c2ccccc2S(=O)(=O)N1CCCCN1CCN(c2ncccn2)CC1`: the Potency result in assay [1], in assay [3], in assay [5], in assay [7] and in assay [10] was “inactive” in each case. Moreover, the molecule was called inactive in assay [2], in [4], in assay [6], in assay [8] and in [9].
Regarding `O=C(NCN1CCOCC1)c1cnccn1`, the Potency result in assay [1], in [3], in assay [5], in assay [7] and in [10] was “inactive” in each case. In addition, the outcome in assay [2], in assay [4], in assay [6], in assay [8] and in assay [9] was inactive.
As to `O=C(O)COC(=O)Cc1ccccc1Nc1c(Cl)cccc1Cl`, the Potency entry in [1], in [3], in [5], in [7] and in assay [10] was “inactive” each time. In addition, the molecule was classed as inactive in [2], in assay [4], in assay [6], in [8] and in [9].
Take `CC(=O)Nc1ccc(OCCOCCOc2ccc(NC(C)=O)cc2)cc1`: the Potency entry in assay [1], in assay [3], in [5], in assay [7] and in [10] was “inactive” each time. Moreover, the molecule was classed as inactive in assay [2], in assay [4], in [6], in [8] and in [9].
As for `CCCOC(=O)c1ccc(N)cc1`, the Potency result in assay [1], in assay [3], in [5], in [7] and in assay [10] was “inactive” in each case. Further, the molecule was classed as inactive in [2], in assay [4], in assay [6], in [8] and in assay [9].
Turning to `CCCCCCCC(=O)OCC(O)CO` (stereo not given), the Potency result in assay [1], in [3], in [5], in [7] and in assay [10] was “inactive” each time. The molecule was called inactive in assay [2], in assay [4], in assay [6], in [8] and in assay [9].
Take `O=c1[nH]c(=O)c2ccccc2o1`: the Potency result in [1], in assay [3], in assay [5], in [7] and in assay [10] was “inactive” in each case. In addition, the result in assay [2], in assay [4], in assay [6], in assay [8] and in assay [9] was inactive.
For `COC(=O)c1cccnc1`, the Potency result in assay [1], in assay [3], in assay [5], in assay [7] and in assay [10] was “inactive” in each case. Also, the molecule was called inactive in [2], in assay [4], in assay [6], in [8] and in assay [9].
As for `OC[C@@H](O)[C@@H](O)[C@H](O)[C@H](O)CO`, the Potency result in assay [1], in assay [3], in assay [5], in assay [7] and in assay [10] was “inactive” throughout. Further, the molecule was classed as inactive in [2], in [4], in [6], in assay [8] and in assay [9].
For `CCOC(=O)[C@H](CCc1ccccc1)N[C@@H](C)C(=O)N1CCC[C@H]1C(=O)O`, the Potency entry in assay [1], in assay [3], in assay [5], in assay [7] and in [10] was “inactive” in each case. The call in [2], in assay [4], in assay [6], in assay [8] and in assay [9] was inactive.
Take `Cc1c(I)c(=O)n(-c2ccccc2)n1C`: the Potency entry in assay [1], in assay [3], in [5], in [7] and in assay [10] was “inactive” each time. The result in assay [2], in assay [4], in [6], in [8] and in assay [9] was inactive.
Regarding `C[C@@H](N)C(=O)O`, the Potency result in assay [1], in [3], in [5], in [7] and in assay [10] was “inactive” throughout. Moreover, the molecule was called inactive in [2], in assay [4], in [6], in [8] and in assay [9].
Regarding `CC(=O)SC[C@@H](Cc1ccccc1)C(=O)NCC(=O)OCc1ccccc1`, the Potency entry in assay [1], in [3], in assay [5], in assay [7] and in assay [10] was “inactive” throughout. The result in assay [2], in assay [4], in [6], in assay [8] and in [9] was inactive.
`O=C(Cn1ccnc1[N+](=O)[O-])NCc1ccccc1`: the Potency result in assay [1], in assay [3], in assay [5], in assay [7] and in assay [10] was “inactive” in each case. Besides, the result in assay [2], in [4], in assay [6], in assay [8] and in assay [9] was inactive.
As to `COc1ccccc1Oc1c(NS(=O)(=O)c2ccc(C(C)(C)C)cc2)nc(-c2ncccn2)nc1OCCO`, the Potency result in [1], in assay [3], in [5], in assay [7] and in assay [10] was “inactive” throughout. Further, the molecule was classed as inactive in [2], in assay [4], in [6], in [8] and in assay [9].
`CC(O)CCCCn1c(=O)c2c(ncn2C)n(C)c1=O` (stereo not given): the Potency result in assay [1], in [3], in assay [5], in assay [7] and in assay [10] was “inactive” in each case. For the same molecule, the call in assay [2], in assay [4], in assay [6], in assay [8] and in assay [9] was inactive.
On to `CCCCCC(C)N` (stereo not given), for which the values for the Potency in [1] and in assay [7] were 10 µM (active) and 8.91 µM (active), respectively. The result in assay [2], in [4], in assay [6], in assay [8] and in assay [9] was inactive. The Potency entry in assay [3], in assay [5] and in assay [10] was “inactive” throughout.
On to `OCc1ccc(Cl)cc1Cl`, for which the Potency entry in assay [1], in assay [3], in [5], in assay [7] and in [10] was “inactive” each time. Moreover, the call in [2], in assay [4], in assay [6], in assay [8] and in [9] was inactive.
On to `Cn1c(=O)c2c(ncn2CCO)n(C)c1=O`, for which the Potency entry in [1], in assay [3], in [5], in assay [7] and in [10] was “inactive” throughout. Moreover, the molecule was classed as inactive in assay [2], in assay [4], in [6], in assay [8] and in assay [9].
Turning to `CCCCCCCCCCCCCCCCC(C(=O)O)C(O)(CC(=O)O)C(=O)O` (stereo not given), the Potency result in [1], in [3], in assay [5], in assay [7] and in assay [10] was “inactive” each time. For the same molecule, the outcome in assay [2], in assay [4], in [6], in assay [8] and in assay [9] was inactive.
For the molecule `CC(N)CCCC(C)(C)O` (stereo not given), the Potency entry in assay [1], in [3], in assay [5], in assay [7] and in assay [10] was “inactive” each time. Also, the molecule was called inactive in [2], in assay [4], in [6], in [8] and in [9].
Consider `CCN(CC)S(=O)(=O)c1ccc(C(=O)O)cc1`, for which the Potency result in assay [1], in assay [3], in assay [5], in assay [7] and in [10] was “inactive” throughout. Further, the molecule was called inactive in [2], in assay [4], in assay [6], in assay [8] and in [9].
On to `Cc1c(Cn2ccnc2)c2ccccc2n1CCC(=O)O`, for which the Potency result in assay [1], in [3], in assay [5], in assay [7] and in [10] was “inactive” in each case. For the same molecule, the call in assay [2], in assay [4], in [6], in [8] and in [9] was inactive.
On to `O=C(O)c1cc(=O)c2ccccc2o1`, for which the Potency entry in assay [1], in assay [3], in [5], in [7] and in assay [10] was “inactive” throughout. Also, the molecule was classed as inactive in [2], in [4], in [6], in [8] and in assay [9].
